For some of these results: Results with a measured potency or affinity are listed apart. The source made the active and inactive calls. Unless noted, no rule for the calls is given here.
Tests used:
[1] = antimalarial activity against Dd2 strain (AID 2302;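 active = growth inhibition above 50% at the single 2 µM test dose, taken to imply half-maximal potency below 2 µM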;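 also: 0% = DMSO untreated growth and 100% = chloroquine plus artemisinin killed control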); settings: P. falciparum Dd2 in RBCs, LDH growth readout, 72 h; at 2 µM; stronger effect = higher value
[2] = HepG2 cytotoxicity, primary screen, cytotoxicity control for P. falciparum antimalarial project, cell-based, ATP luminescence (AID 2303;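 active = inhibition above 50%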;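 also: 0% = DMSO wells and 100% = digitonin-killed cells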); settings: HepG2 viability, 24-48 h, at 10 µM, stronger effect = higher value
[3] = target: L-lactate dehydrogenase (Plasmodium falciparum (isolate CDC / Honduras)) (UniProt Q27743); assay: PfLDH activity inhibition – cell lysate, 3D7 strain, counter-screen for P. falciparum growth inhibition project (AID 2304);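 also: 0% = vehicle and 100% = reference inhibitor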; settings: P. falciparum 3D7 crude extract, LDH APAD/NBT absorbance; at 2 µM; stronger effect = higher value
Chain of L-lactate dehydrogenase (Plasmodium falciparum (isolate CDC / Honduras)) (Q27743 whole entry, looked up): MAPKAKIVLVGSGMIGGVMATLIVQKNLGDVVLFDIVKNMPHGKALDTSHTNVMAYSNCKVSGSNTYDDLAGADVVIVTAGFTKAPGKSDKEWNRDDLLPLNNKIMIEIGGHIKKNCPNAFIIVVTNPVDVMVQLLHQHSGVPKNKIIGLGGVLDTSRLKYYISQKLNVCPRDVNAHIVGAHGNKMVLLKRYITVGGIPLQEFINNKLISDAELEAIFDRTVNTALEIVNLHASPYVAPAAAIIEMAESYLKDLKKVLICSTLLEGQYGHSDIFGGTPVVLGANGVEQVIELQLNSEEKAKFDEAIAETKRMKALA

[4] = inhibition of 3D7 malaria parasite growth – strain 3D7 (AID 2306);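 also: 0% = DMSO wells and 100% = chloroquine plus artemisinin control wells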; settings: P. falciparum 3D7 erythrocytic growth, LDH absorbance, 72 h; at 2 µM; stronger effect = higher value
[5] = target: Plasmodium falciparum protein kinase 6 (PK6, PF3D7_1337100) (UniProt Q8IDW1); assay: PfPK6 kinase inhibitors, biochemical, TCAMS library (AID 1159586); settings: recombinant PfPK6, Kinase-Glo ATP depletion luminescence
Chain of Plasmodium falciparum protein kinase 6 (PK6, PF3D7_1337100) (Q8IDW1 1-305): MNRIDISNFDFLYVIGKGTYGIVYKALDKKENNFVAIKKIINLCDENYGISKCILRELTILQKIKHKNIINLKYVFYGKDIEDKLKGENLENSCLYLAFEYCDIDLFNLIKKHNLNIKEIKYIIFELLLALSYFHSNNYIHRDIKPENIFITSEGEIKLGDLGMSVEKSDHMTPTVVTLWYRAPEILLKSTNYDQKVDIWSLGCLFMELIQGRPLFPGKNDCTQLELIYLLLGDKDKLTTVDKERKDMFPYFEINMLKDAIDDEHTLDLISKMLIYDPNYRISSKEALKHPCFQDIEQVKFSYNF

[6] = target: Protein kinase 7 (PK7), Plasmodium falciparum 3D7 (PF3D7_0213400) (UniProt Q7YTF7); assay: inhibition of Plasmodium PK7 catalytic activity – biochemical, TCAMS antimalarial set, Kinase-Glo luminescence (AID 1159587); settings: recombinant PfPK7, Kinase-Glo ATP depletion luminescence
Chain of Protein kinase 7 (PK7), Plasmodium falciparum 3D7 (PF3D7_0213400) (Q7YTF7 1-343): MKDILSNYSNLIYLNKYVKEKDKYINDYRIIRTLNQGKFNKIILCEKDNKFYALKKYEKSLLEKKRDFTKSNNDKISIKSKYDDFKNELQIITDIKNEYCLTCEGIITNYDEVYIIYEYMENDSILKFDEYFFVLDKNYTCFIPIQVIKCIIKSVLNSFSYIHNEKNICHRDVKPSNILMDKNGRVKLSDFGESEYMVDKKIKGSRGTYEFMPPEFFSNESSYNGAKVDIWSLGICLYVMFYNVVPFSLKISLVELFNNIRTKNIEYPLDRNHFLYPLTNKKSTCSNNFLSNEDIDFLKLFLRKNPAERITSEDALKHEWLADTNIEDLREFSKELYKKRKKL

[7] = target: Calcium-dependent protein kinase 4 (Plasmodium falciparum (isolate 3D7)) (UniProt Q8IBS5); assay: PfCDPK4 kinase inhibitors, biochemical, TCAMS library (AID 1159588; cut-off not given, nearly all actives have IC50 up to about 0.91 µM); settings: recombinant PfCDPK4, Kinase-Glo ATP depletion luminescence
Chain of Calcium-dependent protein kinase 4 (Plasmodium falciparum (isolate 3D7)) (Q8IBS5 whole entry, looked up): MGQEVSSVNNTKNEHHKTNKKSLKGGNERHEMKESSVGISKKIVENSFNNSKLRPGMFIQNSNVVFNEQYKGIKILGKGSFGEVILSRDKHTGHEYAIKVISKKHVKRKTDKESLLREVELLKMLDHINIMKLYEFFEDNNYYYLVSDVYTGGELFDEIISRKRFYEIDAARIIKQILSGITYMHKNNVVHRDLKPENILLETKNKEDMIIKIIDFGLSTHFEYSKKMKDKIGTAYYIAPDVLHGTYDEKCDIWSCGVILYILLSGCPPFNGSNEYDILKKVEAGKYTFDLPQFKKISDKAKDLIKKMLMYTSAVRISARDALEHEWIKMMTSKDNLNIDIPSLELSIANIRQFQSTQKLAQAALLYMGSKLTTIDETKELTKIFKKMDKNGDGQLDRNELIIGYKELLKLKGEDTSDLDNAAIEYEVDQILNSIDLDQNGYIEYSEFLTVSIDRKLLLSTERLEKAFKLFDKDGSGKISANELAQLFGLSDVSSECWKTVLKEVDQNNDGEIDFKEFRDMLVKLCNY

[8] = system: F380Y; assay: modulators of BK channel variants, profiling panel, selectivity assay, cell-based, U2OS BacMam, thallium flux, beta subunits (AID 1259406;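 active = thallium flux through the channel raised or lowered by more than 3 SD from vehicle-only wells, actives on both sides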;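 also: initial slope of Thallos dye fluorescence rise after thallium is added; log ratio against the mean of 0.3% DMSO vehicle wells on the same plate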); settings: at 30 µM
[9] = system: F380Y/beta1; assay: as above; settings: at 30 µM
[10] = system: F380Y/beta2Delta; assay: as above; settings: at 30 µM
[11] = system: F380Y/beta4; assay: as above; settings: at 30 µM
[12] = target: Calcium-activated potassium channel subunit alpha-1 (Homo sapiens) + Leucine-rich repeat-containing protein 26 (Homo sapiens) (UniProt Q12791+Q2I0M4); assay: as above; settings: F380Y/Slo1WT/gamma1, at 30 µM
Chain of Calcium-activated potassium channel subunit alpha-1 (Homo sapiens) + Leucine-rich repeat-containing protein 26 (Homo sapiens) (Q2I0M4 whole entry, looked up, one chain of several): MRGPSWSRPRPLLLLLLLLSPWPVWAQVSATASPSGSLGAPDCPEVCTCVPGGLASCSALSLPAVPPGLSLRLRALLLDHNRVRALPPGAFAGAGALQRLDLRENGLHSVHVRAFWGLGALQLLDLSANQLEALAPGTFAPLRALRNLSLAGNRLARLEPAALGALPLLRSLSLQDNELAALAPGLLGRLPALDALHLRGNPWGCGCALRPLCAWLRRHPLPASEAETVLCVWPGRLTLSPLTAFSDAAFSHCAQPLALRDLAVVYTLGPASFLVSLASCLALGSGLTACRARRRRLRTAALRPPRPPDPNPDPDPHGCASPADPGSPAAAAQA

[13] = system: R275C; assay: as above; settings: at 30 µM
[14] = system: R275C/beta1; assay: as above; settings: at 30 µM
[15] = system: R275C/beta2Delta; assay: as above; settings: at 30 µM
[16] = system: R275C/beta4; assay: as above; settings: at 30 µM
[17] = system: R275C/Slo1WT/beta2; assay: as above; settings: at 30 µM

CCn1c(-c2nonc2N)nc2c(-c3cccc(NC(=O)Nc4cccc(C#N)c4)c3)ncc(OCCCN)c21
inactive: inhibition [2] 37% | inhibition [3] 0% | outcome [5] | outcome [6]
active: growth inhibition [1] 80% | growth inhibition [4] 92%

O=c1[nH]ccc2nc(N[C@@H]3CCCNC3)nc(Nc3ccc(S(=O)(=O)N4CCOCC4)cc3)c12
inactive: inhibition [2] 13% | inhibition [3] 0% | outcome [6] | outcome [7]
active: growth inhibition [1] 99% | growth inhibition [4] 96%

CN1CCN(c2ccc(Nc3nccc(-c4cnn5ncccc45)n3)cc2Cl)CC1
inactive: inhibition [3] 0% | outcome [6] | outcome [7]
active: growth inhibition [1] 92% | inhibition [2] 65% | growth inhibition [4] 95%

CCn1c(-c2nonc2N)nc2c(-c3cccc(NC(=O)Nc4ccc5c(c4)CCC5)c3)ncc(OCCCN)c21
inactive: inhibition [2] 26% | inhibition [3] -2% | outcome [5] | outcome [6]
active: growth inhibition [1] 94% | growth inhibition [4] 99%

CNC(=O)c1ccccc1Nc1nc(Nc2cccc(CS(C)(=O)=O)c2)ncc1C
active: growth inhibition [1] 95% | inhibition [2] 74% | growth inhibition [4] 97%
inactive: inhibition [3] -4% | outcome [6] | outcome [7]

COc1ccc(Nc2ncc3c(-c4cccc(NC(=O)Cc5ccc(O)cc5)c4)c[nH]c3n2)cc1OC
inactive: inhibition [2] 48% | inhibition [3] -2% | outcome [6] | outcome [7]
active: growth inhibition [1] 99% | growth inhibition [4] 102%

CN1CCN(c2ccc(Nc3nccc(-c4c(-c5cccc(NC(=O)c6c(F)cccc6F)c5)nn5ccccc45)n3)cc2)CC1
active: growth inhibition [1] 98% | inhibition [2] 86% | growth inhibition [4] 98%
inactive: inhibition [3] -3% | outcome [5] | outcome [6]

NC(=O)c1ccccc1Nc1nc(Nc2cccc(N3CCN(CCO)CC3)c2)ncc1Cl
active: growth inhibition [1] 98% | inhibition [2] 93% | growth inhibition [4] 95%
inactive: inhibition [3] 1% | outcome [6] | outcome [7]

CNC(=O)c1ccccc1Nc1nc(Nc2ccc(N3CCOCC3)cc2)ncc1Cl
inactive: inhibition [3] -3% | outcome [6] | outcome [7]
active: growth inhibition [1] 97% | inhibition [2] 75% | growth inhibition [4] 97%

CCn1c(-c2nonc2N)nc2c(-c3cccc(NC(=O)Nc4cccc(C(F)(F)F)c4)c3)ncc(OCCCN)c21
active: growth inhibition [1] 70% | growth inhibition [4] 95%
inactive: inhibition [2] 21% | inhibition [3] 2% | outcome [5] | outcome [6]

COCCOc1ccc(Nc2nccc(-c3c(-c4cccc(NC(=O)c5c(F)cccc5F)c4)nn4ccccc34)n2)cc1Cl
active: growth inhibition [1] 97% | inhibition [2] 53% | growth inhibition [4] 99%
inactive: inhibition [3] 4% | outcome [5] | outcome [6]

Cc1csc(-c2ncc(OC[C@@H](N)Cc3ccccc3)cc2-c2ccc3n[nH]c(C)c3c2)c1
inactive: growth inhibition [1] 35% | inhibition [2] 48% | inhibition [3] 4% | outcome [5] | outcome [6]
active: growth inhibition [4] 98%

CC(=O)Nc1cccc(Nc2nccc(-c3c(-c4cccc(NC(=O)c5c(F)cccc5F)c4)nn4ncccc34)n2)c1
active: growth inhibition [1] 51% | inhibition [2] 83% | growth inhibition [4] 96%
inactive: inhibition [3] 5% | outcome [6]

CNC(=O)c1ccccc1Nc1nc(Nc2ccc(CCN3CCN(C)CC3)cc2)ncc1Cl
inactive: inhibition [3] 5% | outcome [6]
active: growth inhibition [1] 98% | inhibition [2] 76% | growth inhibition [4] 97%

CC(C)c1ccc(NC(=S)NC2CC3CC2C2C=CCC32)cc1 (configuration not stated)
inactive: log fold change Tl+ flux [8] 0.00954 | log fold change Tl+ flux [9] -0.00688 | log fold change Tl+ flux [10] -0.0661 | log fold change Tl+ flux [17] -0.0657
active: log fold change Tl+ flux [11] -0.422 | log fold change Tl+ flux [12] -0.206 | log fold change Tl+ flux [13] -0.205 | log fold change Tl+ flux [14] -0.152 | log fold change Tl+ flux [15] -0.109 | log fold change Tl+ flux [16] -0.11

COc1ccc(Oc2ccc([N+](=O)[O-])cc2C2=NC(=CN(C)C)C(=O)O2)cc1
inactive: log fold change Tl+ flux [8] -0.0336 | log fold change Tl+ flux [9] -0.0257 | log fold change Tl+ flux [10] -0.0604 | log fold change Tl+ flux [11] -0.00321 | log fold change Tl+ flux [12] -0.0547 | log fold change Tl+ flux [13] -0.0108 | log fold change Tl+ flux [14] -0.015 | log fold change Tl+ flux [15] -0.0321 | log fold change Tl+ flux [16] -0.00628 | log fold change Tl+ flux [17] -0.0407

Cc1nn(-c2ccccc2)nc1CNC(=O)COc1ccccc1
inactive: log fold change Tl+ flux [8] -0.0388 | log fold change Tl+ flux [9] -0.0688 | log fold change Tl+ flux [10] -0.0499 | log fold change Tl+ flux [11] -0.0891 | log fold change Tl+ flux [12] -0.0325 | log fold change Tl+ flux [13] -0.00552 | log fold change Tl+ flux [14] -0.0187 | log fold change Tl+ flux [15] 0.0169 | log fold change Tl+ flux [16] -0.0424 | log fold change Tl+ flux [17] 0.0189

CS(=O)(=O)Cc1ccc(Nc2nccc(-c3c(-c4cccc(NC(=O)C5CCCCC5)c4)nn4ncccc34)n2)cc1
inactive: inhibition [2] 31% | inhibition [3] 0% | outcome [6]
active: growth inhibition [1] 99% | growth inhibition [4] 98%

S=c1sc2c(s1)SCC1(CS2)OCCO1
inactive: log fold change Tl+ flux [8] -0.0425 | log fold change Tl+ flux [9] 0.0267 | log fold change Tl+ flux [10] -0.0279 | log fold change Tl+ flux [11] 0.0791 | log fold change Tl+ flux [12] 0.000395 | log fold change Tl+ flux [13] -0.0211 | log fold change Tl+ flux [14] -0.0642 | log fold change Tl+ flux [15] -0.0207 | log fold change Tl+ flux [16] -0.0357 | log fold change Tl+ flux [17] -0.00583
